According to PubChem BioAssay AID624296 (National Center for Advancing Translational Sciences (NCATS), 2012):
The campaign covered roughly 350,000 compounds. About 9,900 (2.8%) were called active. Another 15% or so got no clear call; they are omitted. Calls follow the shape of the dose curve; as a rule, active = well fitted activation curve with a large enough effect; inconclusive = small, poorly fitted or top-dose-only effect; inactive = no such curve, though single readings can be large or run the other way. The entries come from a sample that favours actives as a whole. A call without a number means that no potency is given here.
Potency is read from the fitted curve at half-maximal effect.

Assay: A quantitative high throughput screen for small molecules that induce DNA re-replication in MCF 10a normal breast cells. Also: nearly all actives have a fitted effect of over 50% in size.
Conditions: MCF 10A DNA re-replication, Hoechst nuclear intensity, 48 h; series mostly up to 46.1 µM
In the case of `C=CC[C@H](CC(=O)OC(C)(C)C)C(=O)OC[C@H]1CCCN1C(=O)[C@H](CC=C)CC(=O)N(CCO)Cc1ccccc1`, the Potency is reported as “inactive”. For `CCOc1ccc(C(=O)CCN2CCOCC2)cc1`, the Potency was 18.4 µM (active). With `Cc1ccc(-c2cc(C(=O)Nc3nn[nH]n3)c3ccccc3n2)c(C)c1` the Potency was “inactive”. With `O=C(NCC1(N2CCCCC2)CCCCC1)c1cccc(S(=O)(=O)Nc2ccccc2Cl)c1` the Potency was “inactive”. For `Nn1c(SCC(=O)Nc2nccs2)nnc1-c1ccco1`, the Potency was “inactive”. For `COc1ccc(Cn2c(=S)[nH]c3cc(C(=O)NCCCN4CCOCC4)ccc3c2=O)cc1`, the Potency was “inactive”. For `O=C(CSc1ncnc2sccc12)N1CCN(C(=O)c2cccs2)CC1`, the Potency was “inactive”. For `Cc1ccc(NC(=O)C2CCC(C(C)(C)C)CC2)cc1S(=O)(=O)N1CCOCC1` (stereo not drawn), the Potency was 18.4 µM (active). With `O=C(Cn1cnc2c(OCc3ccccc3)ncnc21)NCCCn1ccnc1` the Potency was “inactive”. In the case of `CC(=NNC(=O)c1ccc2nc[nH]c2c1)c1ccc(Br)cc1`, the Potency is reported as “inactive”. With `COc1cccc(CNC(C)C(=O)Nc2ccc(S(=O)(=O)N3CCCC3)cc2)c1` (stereo not drawn) the Potency was “inactive”. With `Cc1ccc(S(=O)(=O)N(C)c2ccc(OCC(=O)OCc3ccc(C#N)cc3)cc2)cc1` the Potency was “inactive”. With `Cc1ccc(S(=O)(=O)CCC(=O)OCC(=O)N(C)Cc2ccccc2)cc1` the Potency was “inactive”. In the case of `O=S(=O)(c1ccc(SCc2ccc(Br)cc2)nc1)N1CCOCC1`, the Potency is reported as “inactive”. For `O=C(OC12CC3CC(CC(C3)C1)C2)c1ccc(NCc2cc(O)ccc2O)cc1`, the Potency was “inactive”. In the case of `C[C@H](CO)N1C[C@H](C)[C@H](CN(C)C(=O)Nc2ccc(C(F)(F)F)cc2)Oc2c(NC(=O)c3ccncc3)cccc2C1=O`, the Potency is reported as “inactive”. With `CCOc1ccc(NC(=O)CN(C)C(=O)CCSc2ccc(F)cc2)cc1OCC` the Potency was “inactive”. In the case of `C/C(CC(=O)NCc1ccc(Cl)cc1)=N\NC(=O)COc1ccc(C)cc1Br`, the Potency is reported as 5.8 µM (active). For `CN1C(=O)c2ccc(NC(=O)c3c(F)c(F)c(F)c(F)c3F)cc2C1=O`, the Potency was “inactive”. For `S=C(NCc1ccco1)NCc1ccccc1Cl`, the Potency was “inactive”. In the case of `OCCN1CCN(CCO)C1=S`, the Potency is reported as “inactive”. With `c1ccc(CNc2ncnc3[nH]ncc23)cc1` the Potency was “inactive”. For `Cc1cc(=O)n2[nH]c(-c3cccc(Cl)c3)cc2n1`, the Potency was “inactive”. In the case of `COc1ccccc1N1CCN(C(=O)C2Cc3ccccc3CN2C(=O)c2ccco2)CC1` (stereo not drawn), the Potency is reported as “inactive”. With `CC(=O)Nc1ccc(N2CCOCC2)c(C(=O)Nc2cccc(C)c2)c1` the Potency was “inactive”. For `O=C(Nc1ccccc1N1CCOCC1)c1ccncc1`, the Potency was “inactive”. In the case of `COc1cc(/C=N/NC(=O)Nc2ccccc2)ccc1OCCOc1ccccc1C`, the Potency is reported as 1.16 µM (active). With `Cc1cccc(C)c1NC(=O)CN(C)C(=O)CCC(=O)c1ccccc1` the Potency was “inactive”. With `COCCCNC(=O)/C=C/c1ccc(OCc2c(F)cccc2Cl)cc1` the Potency was “inactive”. With `COc1ccc(CNC(=O)COC(=O)C2=Cc3ccccc3OC2)cc1` the Potency was 18.4 µM (active). With `COC(=O)CSC1=C(C#N)C(c2ccccc2OC)C(C(=O)OC)C(=O)N1` (stereo not drawn) the Potency was “inactive”. For `CCN(C(=O)CSc1cccc[n+]1[O-])c1ccccc1`, the Potency was “inactive”. In the case of `COc1cccc(C2=CC(=O)C[C@H](c3ccc(OC)c(OC)c3)C2)c1`, the Potency is reported as “inactive”. In the case of `CCN(CC(=O)Nc1ccc(OC)cc1)C(=O)CSCc1ccc(C)cc1`, the Potency is reported as “inactive”. With `Cc1ccc(/C=N/NC(=O)c2sccc2OCc2ccc(F)cc2)cc1` the Potency was 6.51 µM (active). In the case of `CCC(C)NC(=O)c1ccc(NC(=O)CC2SC(N3CCCCC3)=NC2=O)cc1` (stereo not drawn), the Potency is reported as “inactive”. For `COc1cc(NC(=O)c2cccnc2SC)cc(OC)c1`, the Potency was “inactive”. For `O=c1c2ccccc2ncn1CCc1ccncc1`, the Potency was “inactive”. For `C=CCn1c(SCC(=O)NCC2CCCO2)nc2sc(C)c(C)c2c1=O` (stereo not drawn), the Potency was “inactive”. With `Cn1nccc1CNC(=O)c1ccnn1C` the Potency was “inactive”. For `Cc1ccc(Nc2nc(-c3ccc(O)cc3O)cs2)nc1`, the Potency was “inactive”. For `O=C(CSc1nc2[nH]c(=O)[nH]c(=O)c2s1)Nc1cccc(F)c1`, the Potency was “inactive”. In the case of `COc1cccc(C(=O)NNC(=O)/C=C/c2ccccc2)c1`, the Potency is reported as “inactive”. In the case of `CC1CC(C)CN(C(=O)COC(=O)c2ccc3ncsc3c2)C1` (stereo not drawn), the Potency is reported as “inactive”. For `CC(C)OC(=O)c1ccc(NCc2cc(O)ccc2O)cc1Cl`, the Potency was 1.64 µM (active). With `O=C(c1c(F)cccc1Cl)N1CCN(S(=O)(=O)c2ccc3c(c2)OCCCO3)CC1` the Potency was “inactive”. With `COc1ccc(/C=C(\C#N)c2c[nH]c3ccccc23)cc1` the Potency was 13 µM (active). In the case of `Cc1ccccc1C1CC(c2cccs2)=NN1S(C)(=O)=O` (stereo not drawn), the Potency is reported as “inactive”. In the case of `N#Cc1ccccc1NC(=O)COc1c(Br)cc(Br)c2cccnc12`, the Potency is reported as 25.9 µM (active). With `CC(C)(C)[C@H]1C=C(C(=O)NCc2ccccc2)O[C@@H](OCc2ccc(CO)cc2)C1` the Potency was “inactive”. In the case of `CCN1CCN(C(=O)CSc2ccc(C)cc2)CC1`, the Potency is reported as “inactive”. For `CCn1nc(C)c(NC(=O)/C=C/c2ccc(OC)c(COc3ccc(Br)cc3)c2)c1C`, the Potency was 8.2 µM (active). For `CC(=O)NC(CC(=O)Nc1ccc(S(=O)(=O)N2CCOCC2)cc1)c1ccccc1` (stereo not drawn), the Potency was “inactive”. For `CC[C@]12c3[nH]c4cc(CCC(=O)N(C)C)ccc4c3CCN1C(=O)[C@@H](CC(=O)NCCCN(C)C)C[C@@H]2C(=O)N1CCN(C(=O)c2ccco2)CC1`, the Potency was “inactive”. With `O=C(N[C@H]1C/C=C\C(c2ccc(F)cc2)N(Cc2ccccc2)C(=O)C1)OCC1c2ccccc2-c2ccccc21` (stereo partly drawn) the Potency was “inactive”. For `CC(NC(=O)c1ccc(S(=O)(=O)Nc2ccccc2)cc1)c1ccc(S(N)(=O)=O)cc1` (stereo not drawn), the Potency was “inactive”. In the case of `C=CC[C@@H](CC(=O)N[C@@H](CO)Cc1ccccc1)C(=O)NCCOC(=O)[C@@H](CC=C)CC(=O)OC(C)(C)C`, the Potency is reported as “inactive”. For `O=C(CSc1cccc[n+]1[O-])c1ccc(Cl)cc1`, the Potency was “inactive”. In the case of `CC(C)Oc1ccc(CC(=O)NNC(=S)Nc2ccc(Br)cc2)cc1`, the Potency is reported as 16.4 µM (active). For `COc1ccc(CCNC(=O)COC(=O)c2cnc(Cl)c(Cl)c2)cc1`, the Potency was “inactive”. For `C#CCOCCOCCOCCNc1nc(N2CCN(C(=O)[C@H](CO)n3cc([C@@H](N)C(C)C)nn3)CC2)nc(N2CCN(C(=O)[C@H](CCC(=O)O)n3cc([C@@H](N)[C@H](C)CC)nn3)CC2)n1`, the Potency was “inactive”. For `COc1ccc(NC(=O)Nc2cccc3cccnc23)cc1`, the Potency was “inactive”. For `COc1ccc(OC)c(-c2csc(NC(=O)COC(=O)C3CC3)n2)c1`, the Potency was “inactive”. In the case of `Cc1cc(C(=O)NC2CC(C)(C)Cc3c2cnn3-c2ccccc2)n[nH]1` (stereo not drawn), the Potency is reported as “inactive”. With `CCOc1cc(CN2CCCC(CO)(Cc3ccc(F)cc3F)C2)ccc1OC` (stereo not drawn) the Potency was 3.66 µM (active). With `Cc1cc(C)c2c(=O)[nH]c(SCC(=O)Nc3ccc(Br)cc3)nc2n1` the Potency was 11.6 µM (active). With `CC1C(C)N(C(=O)CCl)c2ccccc2N1C(=O)CCl` (stereo not drawn) the Potency was 7.31 µM (active). With `O=C(Nc1ccc(Cl)cc1)c1cc2nc(C3CC3)cc(C(F)(F)F)n2n1` the Potency was 16.4 µM (active). With `COc1cccc(N(CC(=O)Nc2cccc(F)c2)S(C)(=O)=O)c1` the Potency was “inactive”. In the case of `O=[N+]([O-])c1ccc(C=NN=Cc2ccc([N+](=O)[O-])cc2)cc1`, the Potency is reported as “inactive”. In the case of `Cc1cccc(CC2(O)C(=O)Nc3ccccc32)n1` (stereo not drawn), the Potency is reported as “inactive”. With `Cc1ccc(-n2c(O)c(C=Nc3ccc(S(=O)(=O)Nc4ncccn4)cc3)c3ccccc3c2=O)cc1C` the Potency was “inactive”. With `CN(C(=O)c1cccc(NC(=O)Cc2ccc(NC(=O)C3CCCN(C(=O)C4CCCC4)C3)cc2)c1)C1CCC1` (stereo not drawn) the Potency was “inactive”. With `COc1nc(-c2ccc(Cl)cc2)ccc1-c1noc(-c2cccs2)n1` the Potency was 6.51 µM (active). For `C/C(=N\NC(=O)c1cc(-c2ccc(O)cc2)nc2ccccc12)c1cccnc1`, the Potency was “inactive”. With `CC(C)(C)OC(=O)C[C@@H]1C/C=C\C[C@H](CC(=O)N[C@@H](CO)Cc2ccccc2)C(=O)N[C@H](Cc2ccccc2)COC1=O` the Potency was “inactive”. In the case of `COC(=O)Cc1ccc(OC(=O)C2CCN(S(=O)(=O)c3ccc(OC)c(OC)c3)CC2)cc1`, the Potency is reported as “inactive”. In the case of `CSc1ncccc1C(=O)Nc1ccc2c(c1)OCO2`, the Potency is reported as “inactive”. For `O=C(OCC(=O)N1CCN(c2ccccc2)CC1)c1ccc([N+](=O)[O-])s1`, the Potency was “inactive”. With `CCCCn1c(=S)[nH]c2ccccc2c1=O` the Potency was “inactive”. In the case of `O=C(CNCCC1=CCCCC1)Nc1ccccc1N1CCCCCC1`, the Potency is reported as 20.6 µM (active). In the case of `COc1cc(CNCCN(C)C)ccc1OCc1c(F)cccc1Cl`, the Potency is reported as “inactive”. With `O=C(Cc1csc(Nc2nc(=S)[nH]c3ccccc23)n1)NCCCN1CCN(c2cccc(Cl)c2)CC1` the Potency was 14.6 µM (active). With `CCOC(=O)c1c(-c2ccccc2)oc2cc(Br)c(O)c(C=O)c12` the Potency was 2.91 µM (active). In the case of `COC(=O)CN(C(=S)Nc1ccc(Cl)cc1)C1CC(=O)N(c2ccc(OC)cc2)C1=O` (stereo not drawn), the Potency is reported as “inactive”. In the case of `Cc1ccc(NC(=O)c2cccc(S(=O)(=O)N3CCCc4ccccc43)c2)nc1`, the Potency is reported as “inactive”. In the case of `CN(C)C(=O)N=NC(=O)N(C)C`, the Potency is reported as “inactive”. For `CCOC(=O)[C@H]1[C@H]2COc3ccc(Br)cc3[C@@H]2N2C(=O)CN(C)C(=O)[C@@]12C`, the Potency was “inactive”. With `CC1CCN(C(=O)c2cc3nc(C4CC4)cc(C(F)(F)F)n3n2)CC1` the Potency was “inactive”. With `O=C(O)/C=C/c1cn(-c2ccccc2)nc1-c1cccs1` the Potency was “inactive”. For `COC(=O)c1c(NC(=O)c2cccs2)sc2c1CCCC2`, the Potency was “inactive”. With `Cc1ccc(S(=O)(=O)N2C[C@@H]3CCCC[C@@H]3[C@@H](C)[C@H]2c2cn(Cc3ccccc3)c3ccc(F)cc23)cc1` the Potency was “inactive”. For `CC(CC(=O)Nc1cc(C(F)(F)F)ccc1Cl)c1ccccc1` (stereo not drawn), the Potency was “inactive”. In the case of `O=C(Cc1ccc(NC(=O)C2CCCN(C(=O)C3CCCCC3)C2)cc1)Nc1cccc(C(=O)N2CCCCC2)c1` (stereo not drawn), the Potency is reported as “inactive”. For `Cn1c(Cc2cccc3ccccc23)nnc1SCC(=O)N1CCN(c2cccc(Cl)c2)CC1`, the Potency was 13 µM (active). For `COc1cc(OC)c(S(=O)(=O)Nc2ccccc2C(=O)O)cc1S(=O)(=O)Nc1ccccc1C(=O)O`, the Potency was “inactive”. With `O=C1CC[C@@H]2CC3(C[C@@H]4CCN1[C@H]24)Nc1cc([N+](=O)[O-])ccc1NC3=NC1CCCCC1` (stereo partly drawn) the Potency was “inactive”. In the case of `CCOC(=O)c1c(-c2ccccc2)csc1NC(=S)NC(=O)c1ccccc1`, the Potency is reported as “inactive”. For `CC(OC(=O)CN1C(=O)COc2ccccc21)C(=O)NCc1ccc(F)cc1` (stereo not drawn), the Potency was “inactive”. With `CN(C(=O)c1cccc(NC(=O)Cc2ccc(NC(=O)C3CCCN(C(=O)C4CC4)C3)cc2)c1)C1CC1` (stereo not drawn) the Potency was “inactive”. With `COc1ccccc1N(CC(=O)Nc1c(C)n(C)n(-c2ccccc2)c1=O)S(=O)(=O)c1ccccc1` the Potency was “inactive”. For `COc1ccc(CNC(=O)[C@H](Cc2c[nH]c3ccccc23)NC(C)=O)cc1OC`, the Potency was “inactive”. With `CC(=O)Oc1ccc(OC(C)=O)c2c1C1C=CC2CC1` the Potency was 10.3 µM (active).
